ChEMBL document CHEMBL3988442, “University of Dundee, Small-Polar-MMV Screening Library” (2021)

Columns and labels:
[1] = biological target: T1, Aspartate--tRNA(Asp/Asn) ligase (Mycobacterium tuberculosis (strain ATCC 25618 / H37Rv)) (UniProt P9WFW3); assay: Assay for Asp RNA synthetase-1 from Mycobacterium tuberculosis; format: functional; design: scale not given: direction of the effect not stated beside the values; settings: 30 µM; note: in the data most compounds retested in dose-response had high values
T1 sequence (whole entry): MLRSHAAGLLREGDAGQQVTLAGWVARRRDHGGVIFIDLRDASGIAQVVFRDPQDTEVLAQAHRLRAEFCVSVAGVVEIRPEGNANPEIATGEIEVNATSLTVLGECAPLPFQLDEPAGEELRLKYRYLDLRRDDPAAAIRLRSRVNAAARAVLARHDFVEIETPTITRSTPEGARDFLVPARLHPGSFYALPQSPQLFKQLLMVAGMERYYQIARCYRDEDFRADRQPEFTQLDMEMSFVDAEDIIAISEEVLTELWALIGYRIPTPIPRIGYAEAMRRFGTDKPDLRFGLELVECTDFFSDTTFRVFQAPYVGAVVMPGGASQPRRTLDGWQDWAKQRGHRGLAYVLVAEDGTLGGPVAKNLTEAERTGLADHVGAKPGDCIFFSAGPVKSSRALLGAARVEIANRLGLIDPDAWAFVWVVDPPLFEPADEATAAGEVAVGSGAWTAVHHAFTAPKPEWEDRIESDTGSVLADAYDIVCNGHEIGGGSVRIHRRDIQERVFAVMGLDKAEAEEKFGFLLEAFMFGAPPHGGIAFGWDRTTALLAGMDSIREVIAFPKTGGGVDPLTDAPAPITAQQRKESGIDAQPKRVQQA

[2] = biological target: Shiga toxin 2 (Escherichia coli O157:H7) (UniProt P09385+P09386); assay: E. coli 0.157:H7 Shiga Toxin SOP - stx2 screening assay; format: functional; design: scale not given: direction of the effect not stated beside the values; settings: 30 µM

Row | SMILES | Percent Effect [1] [%] | Percent Effect [2] [%]
1 | COCCCNc1nccc(-c2c[nH][nH]c2=O)n1 | 6.51 | -55.9
2 | COc1ccc(CN2CC[C@H](NC(C)=O)[C@@H](O)CC2)c(OC)c1 | 3.53 | -14.9
3 | CCOc1ccc(NC(=O)CN2CCN(c3nccn3C)CC2)cc1 | -3.86 | -64.8
4 | Cn1nccc1C(=O)N1CCOC(Cc2cccnc2)C1 (centres undefined) | -0.485 | -23.7
5 | Cc1ncc(CNCC2CCCN2c2cccnn2)s1 (centres undefined) | 0.684 | -14.7
6 | COCCCNC(=O)CN(C)C(=O)c1cc(C)ccc1O | 0.583 | 14.3
7 | CN(C)CC1CN(C(=O)NCc2ccccc2)Cc2nccn2C1 (centres undefined) | -0.114 | -2.62
8 | CN1CC(c2ccccc2)CC12CCN(C(=O)c1c(Cl)cnn1C)CC2 (centres undefined) | -1.22 | 17
9 | CN1CCOC(CN(C(=O)Cc2ccccc2F)c2nccs2)C1 (centres undefined) | -1.89 | -16
10 | CCNC(=O)c1ccnc(NCC2COc3cc(OC)ccc3C2)c1 (centres undefined) | -2.64 | -9.33
11 | CC(NC(=O)NCc1ccc(Cl)s1)c1ccccn1 (centres undefined) | -0.451 | -14.6
12 | O=C(Cc1csc(-c2ccco2)n1)N1CCN(c2cnccn2)CC1 | -2.43 | -70.6
13 | O=C(Cc1ccc(-n2cccn2)cc1)N1CCCC(n2cccn2)C1 (centres undefined) | -2.94 | -22.3
14 | CCn1nc2c(cc1=O)CN(Cc1nc3ccccc3c(=O)[nH]1)CC2 | -3.91 | 1.48
15 | CC(C)N(C)Cc1cnc2n1CCN(C(=O)NC1CCCC1)C2 | -1.4 | -28.1
16 | CNC(=O)C1(c2cnccn2)CCCN1C(=O)c1ccn(C)n1 (centres undefined) | -7.79 | -1.47
17 | FC1(F)CCN(Cc2ccccn2)CC12CCN(c1cccnc1)C2 (centres undefined) | 1.08 | -6.96
